In PubChem BioAssay (Tox21):
Activity calls are given as the source filed them. Calls follow the shape of the dose curve; as a rule, active = well fitted activation curve with a large enough effect in the repeat runs; inconclusive = weak or mixed curves; inactive = flat fitted curve, though single readings scatter.

Assay: A CellTox Green Cytotoxicity Assay to monitor cytotoxicity in HEK293 cells - 0 hour (AID 1224869); also: nearly all actives have a fitted effect of over 50% in size
Details: CellTox Green fluorescence; series mostly up to 76.8 µM; cytotoxicity: at the top concentration
Procedure, shortened: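 Tox21 screen in HEK293: membrane-impermeant cyanine dye fluoresces on binding dead-cell DNA; compound pinned 5 h post-seeding, plates held at 37 C, signal read repeatedly through 40 h.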
% is scaled to controls: 0 for no effect and ±100 for the full control effect.

| SMILES | cytotoxicity |
| --- | --- |
| O=C1c2ccccc2C(=O)C1c1ccc2cc(S(=O)(=O)O)cc(S(=O)(=O)O)c2n1 | -6.12% (inactive) |
| CCCCCCCCCCCCN1CCOCC1 | 5.37% (inactive) |
| CC(=O)c1ccc(Cl)c(Cl)c1Cl | -3.03% (inactive) |
| CC(C(=O)O)c1ccc(/C=C2\CCCCC2=O)cc1 (centres undefined) | -0.493% [at 35.3 µM] (inactive) |
| COC=O | -7.29% [at 6.97 µM] (inactive) |
| Cc1c(N=C=O)cccc1N=C=O | -0.815% (inactive) |
| CC(=O)c1cccnc1 | -0.827% (inactive) |
| O=[N+]([O-])c1ccc(Cl)cc1Cl | 1.04% (inactive) |
| CCCCCCCCNC | 0.559% (inactive) |
| C=C(C)C(=O)OCCCCCCCCCCOC(=O)C(=C)C | 2.74% (inactive) |
| Cc1cc(C)c(C)c(O)c1 | -2.22% (inactive) |
| CCC(=O)O[C@]1(C(=O)COC)[C@@H](C)C[C@H]2[C@@H]3CCC4=CC(=O)C=C[C@]4(C)C3(F)[C@@H](O)C[C@@]21C (some centres undefined) | -0.0707% [at 35.3 µM] (inactive) |
| CCN(CC)CC(=O)OCC(=O)[C@@]1(O)CC[C@H]2[C@@H]3CCC4=CC(=O)CC[C@]4(C)[C@H]3[C@@H](O)C[C@@]21C | 0.974% [at 35.3 µM] (inactive) |
| CC1=C(C)C(=O)C(CCCCC#CCCCC#CCO)=C(C)C1=O | -0.936% [at 35.3 µM] (inactive) |
| C=CC(=O)OCCCCCCCCCC | 3.12% (inactive) |
| O=C(Cl)c1ccc(F)c(Cl)c1 | -2.48% (inactive) |
| O=C(NC1CCN(CCc2c[nH]c3ccccc23)CC1)c1ccccc1 | 1.68% [at 35.3 µM] (inactive) |
| CCOc1ccccc1O | 1.87% (inactive) |
| CCN(CCCCOC(=O)c1ccc(OC)c(OC)c1)C(C)Cc1ccc(OC)cc1 (centres undefined) | -0.658% [at 35.3 µM] (inactive) |
| CC1(C)CC(O)CC(C)(C)N1[O] | 0.802% (inactive) |

| SMILES | cytotoxicity |
| --- | --- |
| Cc1nc2sccn2c(=O)c1CCN1CCC(=C(c2ccc(F)cc2)c2ccc(F)cc2)CC1 | 1.08% [at 35.3 µM] (inactive) |
| CC(=O)S[C@H](C(=O)N[C@H]1Cc2ccccc2[C@H]2CCC[C@@H](C(=O)O)N2C1=O)C(C)C | -0.651% (inactive) |
| CCOC(OCC)OCC | -5.3% (inactive) |
| Cc1c(Cl)cccc1Nc1ccccc1C(=O)O | -2.42% [at 35.3 µM] (inactive) |
| COC(=O)c1cc(Cl)ccc1[N+](=O)[O-] | 3.11% (inactive) |
| O=C(Nc1ccc2c(c1)Cc1ccccc1-2)C(F)(F)F | -3.36% (inactive) |
| O=C(OCCCCCOC(=O)c1ccccc1)c1ccccc1 | 0.406% (inactive) |
| O=C1OC(=O)C2CC=CCC12 (centres undefined) | 1.18% (inactive) |
| O=C1C=CCCC1 | -0.828% (inactive) |
| O=C(O)CNc1ccccc1 | -2.51% (inactive) |
| O=C(O)c1cccnc1Nc1cccc(C(F)(F)F)c1 | -3.91% [at 35.3 µM] (inactive) |
| O=Cc1ccc([N+](=O)[O-])cc1 | -1.04% (inactive) |
| O=C(O)c1cccc(C(=O)O)c1C(=O)O | -0.839% (inactive) |
| O=C(Nc1ccccc1)c1cc([N+](=O)[O-])ccc1Cl | -0.0862% (inactive) |
| C/C=C1\[C@H]2C=C(C)C[C@]1(N)c1ccc(=O)[nH]c1C2 | -0.4% [at 35.3 µM] (inactive) |
| FC(F)(Cl)C(F)(Cl)Cl | 4.99% (inactive) |
| CC(CC(C#N)(c1ccccc1)C(C)C)N(C)C (centres undefined) | 2.17% [at 35.3 µM] (inactive) |
| CO[C@@H]1COCC[C@@H]1N[C@@H]1CC[C@@](C(=O)N2CCc3ncc(C(F)(F)F)cc3C2)(C(C)C)C1 | -3.35% (inactive) |
| CC[C@H](NC(C)C)[C@H](O)c1ccc(O)c2[nH]c(=O)ccc12 | 8.17% [at 35.3 µM] (inactive) |
